# POLH inh: DNA polymerase eta (human) inhibition; Q9Y253; recombinant Pol eta, fluorescent DNA replication assay; Potency, µM (highest dose often 114 µM), inactives show at the top dose activity change, negative = inhibition, hits mostly inhibitors; 390,000 tested, 1.2% active; AID 588591; also: potency is read from the fitted curve at half-maximal effect; % is scaled to controls: 0 for no effect and ±100 for the full control effect
#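 Pol eta (10 nM) was preincubated with compounds for 15 min at room temperature, after which fluorescent replication substrate (50 nM final) was added to start the reaction. Fluorescence was read kinetically at 0 and 10 min.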
# POLK inh: DNA polymerase kappa (human) inhibition | 400,000 tested, 0.53% active | Potency, µM (doses to about 107 µM), without a hit: at the highest dose activity, negative = inhibition, usual class: inhibitors | purified Pol kappa, fluorescent DNA synthesis assay, 10 min; also: potency is read from the fitted curve at half-maximal effect; % is scaled to controls: 0 for no effect and ±100 for the full control effect
#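 Inhibition of 10 nM Pol kappa is measured by a fluorescent read-out at 0 and 10 min following addition of 50 nM substrate (final), with a 15-min room-temperature compound preincubation.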
# Pol beta inh: inhibitors of human DNA polymerase beta | AID 485314 | Potency, µM (doses to about 114 µM), for inactives: at the top dose activity change, negative = inhibition, hits mostly inhibitors | P06746 | 340,000 tested, 1.3% active | Pol beta primer extension/strand displacement, fluorescence kinetic; also: potency is read from the fitted curve at half-maximal effect; % is scaled to controls: 0 for no effect and ±100 for the full control effect
#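 Pol beta (10 nM) and compounds were preincubated 15 min at room temperature, then 50 nM substrate (final) started primer extension/strand displacement. Reads were taken at 0 and 10 min; concentration-response data were fitted to a four-parameter Hill equation.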
# WRN inhibitor: WRN helicase (human) inhibition; Potency, µM (titrated, usually from 114 µM), for inactives: at the highest dose activity change, negative = inhibition, hits mostly inhibitors; 360,000 tested, 0.46% active; WRN helicase unwinding, fluorescent forked duplex, kinetic; Q14191; also: potency is read from the fitted curve at half-maximal effect; % is scaled to controls: 0 for no effect and ±100 for the full control effect; nearly all actives have a fitted effect of over 55% in size
#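 Kinetic fluorescence helicase assay: unwinding of a quenched forked DNA duplex (100 nM final) with 2 mM ATP final raises red fluorescence (525/598 nm). Compounds sat 15 min at room temperature with 20 nM WRN beforehand.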
# Pol iota inh: DNA polymerase iota (human) inhibition | Q9UNA4 | Pol iota fluorescent replication assay, 10 min | Potency, µM (top dose mostly 115 µM), for inactives: at the highest dose activity, negative = inhibition, hits mostly inhibitors | 390,000 tested, 1% active; also: potency is read from the fitted curve at half-maximal effect
#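 Pol iota at 10 nM preincubated 15 min with compounds at room temperature; reaction started with fluorescent substrate, 50 nM final. Fluorescence read kinetically at 0 and 10 min; buffer-only wells as negative control.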
# PI5P4K alpha inh: PI5P4K alpha (human) kinase inhibition; 330,000 tested, 1.2% active; AID 652105; max response, %; P48426; PI5P4Kalpha enzyme, ADP-Glo luminescence, 60 min; active compounds read low; active = max response of -50% or lower; inconclusive = between -30% and -50%; inactive = -30% or higher; also: value at the top dose of about 77 µM; % is scaled to controls: 0 for no effect and ±100 for the full control effect
#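 ADP-Glo luminescence end-point after a 60 min room-temperature kinase reaction. PI5P4Kalpha and substrate in HEPES pH 7.4 buffer with EGTA, 0.1% CHAPS and 5% DMSO; ATP at 5 microM final.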
# Starred values were filed as active, the others as inactive; ? = inconclusive; · = no result given; [ ] = another dose, or the depositor's remark. An excerpt weighted towards active compounds, which were near 2.8% of everything screened. Unless noted, calls follow the shape of the dose curve; as a rule, active = well fitted curve in the direction sought with a large enough effect; inconclusive = small, poorly fitted or top-dose-only effect, or another doubt; inactive = no such curve, though single readings can be large; an effect the other way counts as inactive or inconclusive.
SMILES,POLH inh,POLK inh,Pol beta inh,WRN inhibitor,Pol iota inh,PI5P4K alpha inh
COC1CCCN(C(=O)c2ccc(OC3CCN(CCc4ccccc4)CC3)cc2)C1 (stereo unspecified),2%,-18%,14%,9%,143%,3
CCCCc1cc(-c2n[nH]c(=S)o2)c2ccccc2n1,-5%,-10%,-5%,-13%,124%,-56*
CN(Cc1ccco1)C(=O)CSc1nn2c(=O)c(C(C)(C)C)nnc2s1,79µM*,-24%,·,-11%[11.6 µM],?,-10
Cn1c(=O)c2[nH]c(N=NNc3ccccc3F)nc2n(C)c1=O,-17%,3%,-3%,-30%,25µM*,?
Cc1ccc(NC(=O)CSc2nc(-c3ccc(F)cc3)nc3c2Cc2c(CO)cnc(C)c2O3)cc1C,6%,-8%,-1%,·,4%,·
O=C(Nc1nnc(COc2ccc(F)cc2)s1)c1cccs1,1%,0%,20%,1%,4%,-8
COc1ccc(C=C2CS(=O)(=O)CC(=Cc3ccc(OC)cc3)C2=O)cc1,50µM*,·,·,-1%,·,1
Cc1cc(C(=O)CSc2nnc(-c3ccccc3)n2-c2ccccc2)c(C)n1-c1ncn[nH]1,20µM*,?,40µM*,?,?,2
COc1ccc(-n2c(SCC(=O)Nc3cc(C)on3)nc3ccccc3c2=O)cc1Cl,-16%,1%,-2%,3%,56%,-6
N/C(=N\OS(=O)(=O)c1ccccc1)c1cccnc1,-10%,-7%,27%,-2%,-1%,0
COCC#Cc1ccc2c(c1)O[C@@H](CN(C)S(=O)(=O)c1cccc(F)c1)[C@@H](C)CN([C@H](C)CO)S2(=O)=O,-19%,·,·,-4%,·,0
COc1cc(/C=N/NC(=O)c2ccc(CSc3nc4ccccc4[nH]3)cc2)cc(OC)c1OC,?,?,10µM*,-20%[57.1 µM],?,-6
COc1ccc(CCNC(=O)CCCn2nc(C)c3sc4ccccc4c3c2=O)cc1OC,-13%,-43%,35µM*,·,-13%,·
CN(C)C(CNC(=O)c1cc(S(=O)(=O)N2CCOCC2)ccc1Cl)c1cccs1 (stereo unspecified),-23%,-3%,·,0%,22%,-4
O=C(Nc1ccc2oc(-c3ccc(Br)cc3)nc2c1)c1cc2ccccc2o1,-29%,-1%,?,·,29%,·
CCc1ccc(N=C2NC(=O)/C(=C/c3ccc(OCC(=O)O)c(OC)c3)S2)cc1,13%,-25%,20µM*,?,?,-75*
O=C(Nc1ccccc1-c1ccccc1)C1CCC1,-14%,-2%,7%,-2%[57.1 µM],121%,11
O=[N+]([O-])c1ccc(Cl)c(S(=O)(=O)/N=C(/Sc2ccc(Br)cc2)c2ccccc2)c1,·,-13%,·,·,19%,·
O=C1/C(=C\c2ccc(O)c(O)c2)Oc2cc(O)ccc21,·,4.7µM*,·,·,·,·
CC1CCN(CCC(=O)Nc2ccc(F)c(F)c2)CC1,-22%,-13%,15%,5%,43%,-3
Cc1nnc(N/N=C/c2ccc(-c3ccccc3F)o2)n1N,8%,-20%,?,-9%[11.6 µM],3.5µM*,5
Cc1ccc(C)c(NC(=O)c2cc(S(=O)(=O)N3CCCc4ccccc43)ccc2F)c1,12%,0%[60.1 µM],21%,·,-8%,·
O=C(CC(=O)NN=Cc1ccc2c(c1)CCC2)NN=Cc1ccc2c(c1)CCC2,?,-16%,·,-1%,10%,6
CCn1c(SCC(=O)N/N=C/c2ccc(C)o2)nnc1-c1ccccc1,-8%,2%,-1%,4%,56%,-4
C1=Cc2ccccc2/C1=C\c1cc[cH-]c1.[Fe+2].c1cc[cH-]c1,·,1.1µM*,·,·,1.8µM*,·
SMILES,POLH inh,POLK inh,Pol beta inh,WRN inhibitor,Pol iota inh,PI5P4K alpha inh
COc1cc(/C=N/Nc2ccc(S(N)(=O)=O)cc2[N+](=O)[O-])cc(OC)c1O,?,-20%,?,-6%[11.6 µM],40µM*,2
O=C(COC(=O)CC1CCCC1)Nc1cc2c(cc1Cl)C(=O)c1ccccc1C2=O,?,-21%,40µM*,-19%,-15%,?
CCCCn1c(=O)[nH]c(=O)c2c1nc(-c1ccc3ccccc3c1)n2CC,13%,-4%,3%,-3%,24%,3
O=C(c1ccc2c3n(nc2c1)-c1ccc(Cl)cc1CO3)N1CCCCC1,-4%,-4%,-1%,-5%,17%,-5
CCOCCOc1cc(NCc2ccccc2)c2ncn(C(C)C)c2c1,-23%,-24%,·,4%[11.6 µM],35µM*,0
Cc1ccc(-n2c(-c3ccccc3)n[nH]c2=S)cc1,-19%,-4%,9%,-2%,?,9
Cc1ccc(-c2cn3cccnc3n2)cc1NC(=O)Nc1ccc(F)cc1,-10%,4%,-1%,·,25%,·
O=C1OC2(CCCCC2)CC2=C1C1O[C@](c3ccsc3)(Cc3c1ccc1ccccc31)O2,·,·,10µM*,·,·,·
CCn1c(=O)cc(OCC(=O)NCc2ccco2)c2ccccc21,?,-15%,45µM*,-18%,?,0
COc1ccc(N=C2NC(=O)/C(=C\c3ccco3)S2)cc1,?,?,20µM*,?,40µM*,-59*
Cc1cc(=O)oc2cc(OCc3ccc(C(=O)N4CCN(c5ccc([N+](=O)[O-])cc5)CC4)cc3)ccc12,15%,-6%[60.1 µM],14%,-8%,-13%,-24
COc1ccc(CC(=O)Nc2ccc(S(=O)(=O)Nc3nccc(C)n3)cc2)cc1,7%,-1%,27%,-18%,12%,·
CC1CCC/C(=N\Nc2ccc(Cl)c(C(=O)O)c2)C1 (stereo unspecified),8.9µM*,?,32µM*,?,?,-10
O=C(CSc1ncnc2ccccc12)NCc1ccco1,?,-7%,25µM*,-28%,?,-9
Cc1ccc(/C=C2/C(=N)N3N=C(CC(=O)N4CCCC4)SC3=NC2=O)o1,-15%,-27%,2%,1%,?,-5
Cc1ccc(NC(=O)c2cc(=O)n(Cc3ccccc3)c(=O)[nH]2)cc1C,-29%,1%,40µM*,-3%,?,0
Cc1ccc(C)c(Nc2nc3c(S(=O)(=O)c4ccc(C(C)C)cc4)nnn3c3ccsc23)c1,-19%,-14%,1%,·,-24%,·
CCOC(=O)c1cnn(-c2nc(C)nc3sc4c(c23)CCC4)c1N,·,·,10%,·,·,·
CSCC(=O)N1CCC(n2nccc2NC(=O)c2ccc3c(c2)OCO3)CC1,-19%,79µM*,11%,1%,?,7
O=C(CSCc1ccc(Cl)cc1)Nc1ccc2c(c1)OCCO2,-11%,-17%,2%,-13%,9%,2
O=S(=O)(Nc1nc2ccc(S(=O)(=O)N3CCCC3)cc2s1)c1ccc(F)cc1,89µM*,-28%,-2%,-2%,?,·
